Test results published in the supplement of paper PMC11732987, “Enantioselective OTUD7B fragment discovery through chemoproteomics screening and high-throughput optimisation” (Communications Chemistry, 2025).

Legend:
Test in all cases: log2 ratio of Biotin-Ahx-Ub-VS probe labelling (fragment/DMSO); higher = less target engagement (more negative = stronger competition), active = hit call of the paper (q ≤ 0.05, log2 ratio ≤ -1)
Conditions in all cases: compound concentration: 200 uM; treatment time: 3 h
[1] = target: USP34 (UniProt Q70CQ2)
Outline: (§1)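 HEK293T lysate (495 µg per sample, in Tris/CHAPS/IGEPAL buffer with protease inhibitors) was exposed in triplicate for 3 h to fragment at 200 µM or to vehicle, then to Biotin-Ahx-Ub-VS at 0.5 µM final for 1 h. Labelled DUBs were enriched on NeutrAvidin, digested with LysC and trypsin, and analysed by diaPASEF LC-MS/MS. Spectronaut label-free quantities were normalised to the global median, and values are average log2 ratios of fragment over vehicle from an unpaired t-test. Only proteins with ≥2 unique peptides were used.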

[2] = target: T1, USP36 (UniProt Q9P275)
T1 sequence (whole entry): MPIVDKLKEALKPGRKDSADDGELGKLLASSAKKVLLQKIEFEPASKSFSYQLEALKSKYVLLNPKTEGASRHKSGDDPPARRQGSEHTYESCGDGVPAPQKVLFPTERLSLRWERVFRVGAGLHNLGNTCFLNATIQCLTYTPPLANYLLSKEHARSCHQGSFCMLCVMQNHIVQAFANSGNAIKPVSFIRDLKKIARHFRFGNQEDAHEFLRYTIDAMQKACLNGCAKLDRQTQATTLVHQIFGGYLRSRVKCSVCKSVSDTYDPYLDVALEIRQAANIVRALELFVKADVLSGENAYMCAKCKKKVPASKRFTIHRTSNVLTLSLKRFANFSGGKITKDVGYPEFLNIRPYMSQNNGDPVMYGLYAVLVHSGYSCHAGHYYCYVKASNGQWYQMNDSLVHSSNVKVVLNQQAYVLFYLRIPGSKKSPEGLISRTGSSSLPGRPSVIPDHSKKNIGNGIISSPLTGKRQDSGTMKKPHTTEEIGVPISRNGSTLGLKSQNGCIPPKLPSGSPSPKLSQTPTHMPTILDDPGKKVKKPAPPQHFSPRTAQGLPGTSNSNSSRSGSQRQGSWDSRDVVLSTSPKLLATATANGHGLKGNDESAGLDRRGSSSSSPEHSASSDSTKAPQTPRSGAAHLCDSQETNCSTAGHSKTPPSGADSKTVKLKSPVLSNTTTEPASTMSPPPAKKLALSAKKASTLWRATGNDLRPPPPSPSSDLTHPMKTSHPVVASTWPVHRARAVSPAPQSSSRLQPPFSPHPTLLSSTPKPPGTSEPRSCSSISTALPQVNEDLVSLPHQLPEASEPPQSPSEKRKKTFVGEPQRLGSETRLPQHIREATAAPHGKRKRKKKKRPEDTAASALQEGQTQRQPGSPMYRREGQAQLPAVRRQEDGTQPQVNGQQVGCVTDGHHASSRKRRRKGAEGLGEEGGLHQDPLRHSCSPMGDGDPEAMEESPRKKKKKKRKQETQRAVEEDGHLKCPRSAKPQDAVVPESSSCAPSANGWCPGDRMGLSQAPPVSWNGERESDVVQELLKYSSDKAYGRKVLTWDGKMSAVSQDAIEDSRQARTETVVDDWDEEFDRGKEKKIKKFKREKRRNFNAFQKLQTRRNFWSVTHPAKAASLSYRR
Outline: as §1

[3] = target: T2, USP38 (UniProt Q8NB14)
T2 sequence (whole entry): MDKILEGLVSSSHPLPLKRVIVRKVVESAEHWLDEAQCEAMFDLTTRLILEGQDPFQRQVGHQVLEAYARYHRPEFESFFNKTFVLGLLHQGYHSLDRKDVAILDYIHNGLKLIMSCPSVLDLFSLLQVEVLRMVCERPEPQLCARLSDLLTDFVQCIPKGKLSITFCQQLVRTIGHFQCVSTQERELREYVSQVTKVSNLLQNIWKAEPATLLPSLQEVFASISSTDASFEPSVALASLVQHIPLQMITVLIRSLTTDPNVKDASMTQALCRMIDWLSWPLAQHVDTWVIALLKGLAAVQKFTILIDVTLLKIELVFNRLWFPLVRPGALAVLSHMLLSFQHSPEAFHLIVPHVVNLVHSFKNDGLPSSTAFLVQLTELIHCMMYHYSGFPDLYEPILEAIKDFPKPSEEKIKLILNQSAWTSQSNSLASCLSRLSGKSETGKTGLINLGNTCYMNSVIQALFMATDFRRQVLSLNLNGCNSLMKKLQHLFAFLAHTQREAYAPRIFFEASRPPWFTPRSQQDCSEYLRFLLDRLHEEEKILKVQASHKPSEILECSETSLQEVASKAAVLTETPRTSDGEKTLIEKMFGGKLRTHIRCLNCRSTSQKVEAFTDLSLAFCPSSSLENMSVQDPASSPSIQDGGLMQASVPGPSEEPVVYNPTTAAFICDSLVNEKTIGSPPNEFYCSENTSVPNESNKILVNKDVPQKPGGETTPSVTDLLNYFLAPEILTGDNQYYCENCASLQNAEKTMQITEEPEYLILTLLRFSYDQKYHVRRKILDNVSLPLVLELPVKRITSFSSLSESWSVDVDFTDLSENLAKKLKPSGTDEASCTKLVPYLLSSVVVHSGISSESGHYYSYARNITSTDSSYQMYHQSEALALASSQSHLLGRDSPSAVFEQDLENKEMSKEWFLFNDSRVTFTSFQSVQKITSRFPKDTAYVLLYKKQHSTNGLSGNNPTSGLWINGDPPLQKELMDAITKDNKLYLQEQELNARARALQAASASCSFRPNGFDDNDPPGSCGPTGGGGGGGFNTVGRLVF
Outline: as §1

[4] = target: T3, USP39 (UniProt Q53GS9)
T3 sequence (whole entry): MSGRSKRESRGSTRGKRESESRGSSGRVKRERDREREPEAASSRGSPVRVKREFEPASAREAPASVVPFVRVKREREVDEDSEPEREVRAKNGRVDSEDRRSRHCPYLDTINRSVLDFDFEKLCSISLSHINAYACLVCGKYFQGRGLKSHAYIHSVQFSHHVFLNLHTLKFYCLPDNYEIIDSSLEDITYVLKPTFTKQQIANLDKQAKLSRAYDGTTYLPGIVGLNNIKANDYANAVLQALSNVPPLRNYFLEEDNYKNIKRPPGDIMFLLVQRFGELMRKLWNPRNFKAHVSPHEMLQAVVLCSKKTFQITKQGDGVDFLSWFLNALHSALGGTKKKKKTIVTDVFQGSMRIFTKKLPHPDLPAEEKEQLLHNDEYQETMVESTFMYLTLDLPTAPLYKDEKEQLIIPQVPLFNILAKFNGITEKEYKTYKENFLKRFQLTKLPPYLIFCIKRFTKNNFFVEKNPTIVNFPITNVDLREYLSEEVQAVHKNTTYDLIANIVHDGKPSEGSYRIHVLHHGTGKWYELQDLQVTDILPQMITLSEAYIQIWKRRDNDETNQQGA
Outline: as §1

[5] = target: T4, USP4 (UniProt Q13107)
T4 sequence (whole entry): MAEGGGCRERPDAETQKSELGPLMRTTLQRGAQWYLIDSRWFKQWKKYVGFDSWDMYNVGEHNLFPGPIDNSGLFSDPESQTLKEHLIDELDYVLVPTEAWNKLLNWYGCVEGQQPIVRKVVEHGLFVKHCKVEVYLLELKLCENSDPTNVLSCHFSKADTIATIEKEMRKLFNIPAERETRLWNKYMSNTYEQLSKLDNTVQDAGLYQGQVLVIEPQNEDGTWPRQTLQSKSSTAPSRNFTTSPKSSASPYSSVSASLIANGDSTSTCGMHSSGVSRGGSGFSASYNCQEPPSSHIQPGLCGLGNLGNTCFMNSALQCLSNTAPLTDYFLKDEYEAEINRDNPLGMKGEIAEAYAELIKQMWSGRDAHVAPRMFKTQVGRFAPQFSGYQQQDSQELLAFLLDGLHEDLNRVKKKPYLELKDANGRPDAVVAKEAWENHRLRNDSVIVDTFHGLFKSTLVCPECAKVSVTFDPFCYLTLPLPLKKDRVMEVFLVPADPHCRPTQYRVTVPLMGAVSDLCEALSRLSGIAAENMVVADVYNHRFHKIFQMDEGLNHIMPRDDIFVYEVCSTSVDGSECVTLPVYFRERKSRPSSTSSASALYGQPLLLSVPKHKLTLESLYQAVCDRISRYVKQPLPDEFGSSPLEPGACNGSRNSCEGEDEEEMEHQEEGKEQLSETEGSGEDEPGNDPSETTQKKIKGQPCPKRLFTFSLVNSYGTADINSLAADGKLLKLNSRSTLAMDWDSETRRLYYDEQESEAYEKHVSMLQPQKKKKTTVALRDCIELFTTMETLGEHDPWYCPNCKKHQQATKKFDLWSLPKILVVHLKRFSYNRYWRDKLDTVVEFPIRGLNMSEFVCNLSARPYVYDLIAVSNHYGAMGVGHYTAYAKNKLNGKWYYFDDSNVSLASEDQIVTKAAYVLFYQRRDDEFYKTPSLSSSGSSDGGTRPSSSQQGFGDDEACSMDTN
Outline: as §1

Measured: log2 ratio of Biotin-Ahx-Ub-VS probe labelling

Sequence of USP34 (Q70CQ2 whole entry, the tested form may be a part): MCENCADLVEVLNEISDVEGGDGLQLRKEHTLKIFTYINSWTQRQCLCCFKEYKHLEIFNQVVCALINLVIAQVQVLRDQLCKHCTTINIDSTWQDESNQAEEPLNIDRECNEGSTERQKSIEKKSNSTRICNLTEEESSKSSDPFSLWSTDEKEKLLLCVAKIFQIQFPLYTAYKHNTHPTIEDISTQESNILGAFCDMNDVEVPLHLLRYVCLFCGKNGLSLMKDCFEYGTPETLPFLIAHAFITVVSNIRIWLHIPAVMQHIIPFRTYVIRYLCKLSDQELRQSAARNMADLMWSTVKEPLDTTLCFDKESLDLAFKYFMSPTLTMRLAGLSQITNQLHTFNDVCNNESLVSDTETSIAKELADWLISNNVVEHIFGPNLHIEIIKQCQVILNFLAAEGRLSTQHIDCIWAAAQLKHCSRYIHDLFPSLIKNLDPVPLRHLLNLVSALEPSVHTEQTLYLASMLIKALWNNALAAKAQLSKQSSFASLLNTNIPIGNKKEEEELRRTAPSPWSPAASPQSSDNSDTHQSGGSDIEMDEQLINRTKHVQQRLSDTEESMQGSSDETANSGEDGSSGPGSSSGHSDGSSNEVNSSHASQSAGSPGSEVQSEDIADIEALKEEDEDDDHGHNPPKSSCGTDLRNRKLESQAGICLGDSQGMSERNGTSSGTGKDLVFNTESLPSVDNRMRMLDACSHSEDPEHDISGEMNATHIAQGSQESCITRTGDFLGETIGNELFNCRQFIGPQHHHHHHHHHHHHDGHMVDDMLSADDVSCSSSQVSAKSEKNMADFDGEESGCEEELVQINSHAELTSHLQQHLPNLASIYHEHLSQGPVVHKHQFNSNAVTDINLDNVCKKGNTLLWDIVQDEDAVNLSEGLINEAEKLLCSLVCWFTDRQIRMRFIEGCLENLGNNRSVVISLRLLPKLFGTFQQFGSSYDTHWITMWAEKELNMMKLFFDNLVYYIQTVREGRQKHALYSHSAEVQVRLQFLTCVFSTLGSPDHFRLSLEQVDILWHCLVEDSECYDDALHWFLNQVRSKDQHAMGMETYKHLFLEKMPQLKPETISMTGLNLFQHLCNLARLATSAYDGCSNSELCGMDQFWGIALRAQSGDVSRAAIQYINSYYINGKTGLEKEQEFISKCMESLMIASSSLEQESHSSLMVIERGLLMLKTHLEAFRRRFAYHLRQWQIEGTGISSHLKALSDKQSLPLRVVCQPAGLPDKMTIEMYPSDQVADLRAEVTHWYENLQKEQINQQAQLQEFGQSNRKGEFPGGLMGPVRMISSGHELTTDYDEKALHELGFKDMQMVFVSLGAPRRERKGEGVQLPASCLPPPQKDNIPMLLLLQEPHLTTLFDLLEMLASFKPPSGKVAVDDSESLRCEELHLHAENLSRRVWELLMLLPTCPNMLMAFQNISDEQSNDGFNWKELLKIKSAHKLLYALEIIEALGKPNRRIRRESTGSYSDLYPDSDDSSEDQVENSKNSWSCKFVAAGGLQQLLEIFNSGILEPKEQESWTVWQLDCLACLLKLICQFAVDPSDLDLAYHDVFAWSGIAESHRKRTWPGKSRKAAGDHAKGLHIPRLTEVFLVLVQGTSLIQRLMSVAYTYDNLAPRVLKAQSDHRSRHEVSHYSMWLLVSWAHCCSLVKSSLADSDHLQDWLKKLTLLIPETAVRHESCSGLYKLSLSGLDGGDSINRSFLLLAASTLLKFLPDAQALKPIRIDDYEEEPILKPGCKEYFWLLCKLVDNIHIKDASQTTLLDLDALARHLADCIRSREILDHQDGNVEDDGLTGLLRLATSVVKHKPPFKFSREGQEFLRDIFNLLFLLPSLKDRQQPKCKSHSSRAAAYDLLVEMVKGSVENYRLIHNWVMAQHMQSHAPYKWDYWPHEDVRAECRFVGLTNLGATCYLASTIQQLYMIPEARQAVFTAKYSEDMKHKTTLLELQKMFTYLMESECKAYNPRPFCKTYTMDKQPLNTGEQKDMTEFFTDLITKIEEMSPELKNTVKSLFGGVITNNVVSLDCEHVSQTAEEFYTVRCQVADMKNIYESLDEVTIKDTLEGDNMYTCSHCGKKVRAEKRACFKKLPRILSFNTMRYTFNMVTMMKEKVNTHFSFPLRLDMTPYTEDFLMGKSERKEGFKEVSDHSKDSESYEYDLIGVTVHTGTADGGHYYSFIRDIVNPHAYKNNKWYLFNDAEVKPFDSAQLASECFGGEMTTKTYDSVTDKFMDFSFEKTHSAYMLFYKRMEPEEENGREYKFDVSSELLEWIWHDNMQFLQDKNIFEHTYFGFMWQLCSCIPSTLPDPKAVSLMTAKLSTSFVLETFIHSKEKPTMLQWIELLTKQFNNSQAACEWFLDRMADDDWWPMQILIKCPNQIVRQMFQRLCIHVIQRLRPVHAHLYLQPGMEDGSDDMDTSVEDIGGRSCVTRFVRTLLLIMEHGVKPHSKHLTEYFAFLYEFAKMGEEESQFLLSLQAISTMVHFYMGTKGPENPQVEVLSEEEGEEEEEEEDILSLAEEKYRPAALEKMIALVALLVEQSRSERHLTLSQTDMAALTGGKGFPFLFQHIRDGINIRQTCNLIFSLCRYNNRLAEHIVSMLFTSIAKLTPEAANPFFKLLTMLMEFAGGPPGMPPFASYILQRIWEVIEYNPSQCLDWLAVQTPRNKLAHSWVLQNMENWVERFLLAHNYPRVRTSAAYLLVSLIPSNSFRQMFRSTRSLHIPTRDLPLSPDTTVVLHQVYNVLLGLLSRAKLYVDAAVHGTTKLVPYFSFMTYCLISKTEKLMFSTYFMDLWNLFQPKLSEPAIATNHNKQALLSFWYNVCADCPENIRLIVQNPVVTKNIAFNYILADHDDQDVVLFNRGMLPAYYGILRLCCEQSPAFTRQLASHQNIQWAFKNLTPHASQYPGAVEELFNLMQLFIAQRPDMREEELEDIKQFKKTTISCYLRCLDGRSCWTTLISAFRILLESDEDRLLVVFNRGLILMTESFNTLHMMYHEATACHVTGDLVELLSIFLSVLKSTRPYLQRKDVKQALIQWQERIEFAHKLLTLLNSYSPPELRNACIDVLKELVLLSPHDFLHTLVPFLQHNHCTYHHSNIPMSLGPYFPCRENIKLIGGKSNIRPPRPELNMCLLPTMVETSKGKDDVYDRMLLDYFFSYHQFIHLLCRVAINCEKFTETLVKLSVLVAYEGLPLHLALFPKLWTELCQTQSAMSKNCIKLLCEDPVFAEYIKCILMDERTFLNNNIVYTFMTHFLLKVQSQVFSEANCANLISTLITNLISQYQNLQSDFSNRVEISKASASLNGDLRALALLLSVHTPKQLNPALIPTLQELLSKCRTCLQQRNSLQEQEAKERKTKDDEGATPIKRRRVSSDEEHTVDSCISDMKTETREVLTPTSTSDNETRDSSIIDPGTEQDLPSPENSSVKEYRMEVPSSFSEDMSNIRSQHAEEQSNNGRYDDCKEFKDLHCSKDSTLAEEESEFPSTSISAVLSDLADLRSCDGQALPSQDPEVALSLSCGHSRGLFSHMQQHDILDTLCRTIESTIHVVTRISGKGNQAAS

CCC(NC(=O)CCl)c1ccc(Cl)cc1 (stereo not given)
inactive: [1] -0.142 | [2] -0.231 | [3] 0.0692 | [4] 0.0269 | [5] 0.0111
